# Test results taken from PubChem BioAssay (NCATS).
# Values joined by “and” are separate entries in the source; they are usually repeats but may differ in a detail not shown here. Identical values can stand only once. Values without a mark were called inactive. Records with an inconclusive call do not appear. A call without a number means that no potency is given here. For part of these data: Measured potencies and affinities stand elsewhere. Active and inactive are the calls of the source. Unless noted, the rule behind the calls is not given here.
# How the values were obtained:
# [1] = Ebola virus entry assay, green fluorescence channel
# [2] = Ebola virus entry assay, blue channel fluorescence
# [3] = Ebola virus entry assay, ratio channel
# [4] = Ebola virus entry assay, green channel fluorescence
# [5] = Ebola virus entry assay, reporter ratio channel; Channel type: primary
# [6] = Ebola virus entry assay, blue channel (ratio component)
# [7] = qHTS assay for measurement of the activity of small molecule inhibitors on Zika virus induced Caspase-3 activity in human iPSC derived neural progenitor cells (hNPCs) (AID 1224857; active = well fitted curve in the direction sought with a large enough effect; an effect the other way counts as inactive or inconclusive; note: nearly all actives have a fitted effect of over 65% in size; note: potency is the fitted concentration of half-maximal effect); conditions: hNPCs ZIKV-induced caspase-3/7, Caspase-Glo luminescence, 6 h; series mostly up to 45.7 µM
# Summary of the method: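 Human iPSC-derived neural progenitor cells pretreated 1 hr with compounds, then infected with Zika virus (2 FFU/cell) for 6 hours at 37 C. Caspase-3/7 measured by Caspase-Glo luminescence; % inhibition calculated from induction scaled to uninfected (0%) and infected (100%) wells.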
# [8] = qHTS assay for cell viability of HEK293 cells (AID 743288; active = well fitted curve in the direction sought with a large enough effect; an effect the other way counts as inactive or inconclusive; note: nearly all actives have a fitted effect of over 50% in size; note: potency is the fitted concentration of half-maximal effect); conditions: ATP luminescence (CellTiter-Glo), 18 h; max response: stronger effect = lower value
# Summary of the method: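 The Tox21 protocol used parental HEK293 cells treated for 18 h at 37 C with compounds delivered by pintool; ATP-coupled luminescence after 30 min at room temperature gave viability.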
# [9] = qHTS assay for cell viability of the p53RE-bla HCT-116 cell line (AID 743292; active = well fitted curve in the direction sought with a large enough effect; an effect the other way counts as inactive or inconclusive; note: nearly all actives have a fitted effect of over 55% in size); conditions: p53RE-bla HCT-116 viability, ATP luminescence, 16 h; series mostly up to 95 µM
# Summary of the method: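 Compound-exposed HCT-116 (p53RE-bla) cells, 4,000 per well, were kept 16 h at 37 C following a 5 h preincubation. Cell number was estimated from total ATP by CellTiter-Glo luminescence read after 30 min at room temperature.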
SMILES,efficacy [1] [%],outcome [2],outcome [3],outcome [4],outcome [5],outcome [6],Potency [7],AC50 [5],max response [8],outcome [9],Potency [8]
CCCCC1C(=O)NC(=O)N(C2CCCCC2)C1=O (stereo not given),18.4,inactive,inactive,inactive,inactive,inactive,inactive,,,,
CC(=O)N(CC(O)CN(C(C)=O)c1c(I)c(C(=O)NCC(O)CO)c(I)c(C(=O)NCC(O)CO)c1I)c1c(I)c(C(=O)NCC(O)CO)c(I)c(C(=O)NCC(O)CO)c1I (stereo not given),-12.3,inactive,inactive,inactive,inactive,inactive,,,,,
CN1C[C@@H](NS(=O)(=O)N(C)C)C[C@@H]2c3cccc4c3c(cn4C)C[C@H]21,31.9,inactive,inactive,inactive,,inactive,inactive,39.8 µM (active),,,
COc1cc(CC#N)cc(OC)c1OC,-13.1,inactive,inactive,inactive,inactive,inactive,inactive,,,,
COc1nc(C)nc(Cl)c1NC1=NCCN1,-23.1,inactive,inactive,inactive,inactive,inactive,,,,,
CN(C)CC[C@@H](c1ccc(Cl)cc1)c1ccccn1,-31.3,inactive,inactive,inactive,inactive,inactive,,,,,
Cc1ncc(COP(=O)(O)O)c(C=O)c1O,-34.1,inactive,inactive,inactive,inactive,inactive,,,,,
CC(=O)Nc1cccc(O)c1,28,inactive,inactive,inactive,inactive,inactive,,,,,
O=C(O)c1cn(C2CC2)c2cc(Cl)c(F)cc2c1=O,14.4,inactive,inactive,inactive,inactive,inactive,,,,,
Cc1cc(NC(=O)C2=C(O)c3ccccc3S(=O)(=O)N2C)no1,-7.71,inactive,inactive,inactive,inactive,inactive,,,,,
CCn1cc(C(=O)O)c(=O)c2cc(F)c(N3CCN(C)CC3)cc21,-16.7,inactive,inactive,inactive,inactive,inactive,,,,,
Nc1nc(=O)n([C@@H]2O[C@H](CO)[C@@H](O)[C@@H]2F)cc1I,-12.8,inactive,inactive,inactive,inactive,inactive,,,,,
CCN(Cc1ccc(Cl)nc1)/C(=C/[N+](=O)[O-])NC,-11.7,inactive,inactive,inactive,inactive,inactive,inactive,,,,
C[C@]12CC[C@H]3[C@@H](CCC4=CC(=O)CC[C@@]43C)[C@@H]1CC[C@@H]2C(=O)O,-23.5,inactive,inactive,inactive,inactive,inactive,inactive,,,,
O=C(O)CCNC(=O)c1ccccc1,-15.3,inactive,inactive,inactive,inactive,inactive,,,,,
Clc1ccccc1-c1nc(-c2ccncc2)no1,-9.78,inactive,inactive,inactive,inactive,inactive,,,,,
O=c1[nH]c(=O)c2[nH]c(=O)[nH]c2[nH]1,22,inactive,inactive,inactive,inactive,inactive,,,,,
Nc1ccccc1C(=O)OCC(O)CO (stereo not given),-15.8,inactive,inactive,inactive,inactive,inactive,inactive,,,,
CCCCOC(=O)CCCCCCCCC(=O)OCCCC,-13.9,inactive,inactive,inactive,inactive,inactive,,,,,
OCC(O)CN1CCN(c2ccccc2)CC1 (stereo not given),24.6,inactive,inactive,inactive,inactive,inactive,,,,,
Cc1ccc(C(C)OC(=O)C2(C)CCC(C(=O)O)C2(C)C)cc1 (stereo not given),24.8,inactive,inactive,inactive,inactive,inactive,,,,,
NC1=NCC2c3ccccc3Cc3ccccc3N12 (stereo not given),22.9,inactive,inactive,inactive,inactive,inactive,,,,,
Oc1c(Br)cc(Br)cc1Br,-9.36,inactive,inactive,inactive,inactive,inactive,inactive,,-15.1% and -2.12%,inactive,
COc1ccc(CN2CCNCC2)c(OC)c1OC,47.4,inactive,inactive,inactive,inactive,inactive,inactive,,,,
C[C@]12C=CC(=O)C=C1CC[C@@H]1[C@@H]2CC[C@@]2(C)[C@H]1CC[C@]2(C)O,-14,inactive,inactive,inactive,inactive,inactive,inactive,,,,

SMILES,efficacy [1] [%],outcome [2],outcome [3],outcome [4],outcome [5],outcome [6],Potency [7],AC50 [5],max response [8],outcome [9],Potency [8]
c1cc2c(c(N3CCNCC3)c1)OCCO2,11.5,inactive,inactive,inactive,inactive,inactive,inactive,,,,
O=C(CCl)c1ccc(Cl)cc1Cl,-14.1,inactive,inactive,inactive,inactive,inactive,inactive,,,,14.1 µM (active)
C[C@H]1C(=O)O[C@@H]2CCN3CC=C(COC(=O)[C@](C)(O)[C@]1(C)O)[C@H]23,7.51,inactive,inactive,inactive,inactive,inactive,inactive,,-3.57%,inactive,
ClCc1cccc(Cl)c1,-21.7,inactive,inactive,inactive,inactive,inactive,inactive,,,,
CCC1(c2ccccc2)CCC(=O)NC1=O (stereo not given),11,inactive,inactive,inactive,inactive,inactive,inactive,,,,
CC(C)=C[C@@H]1[C@@H](C(=O)OCc2coc(Cc3ccccc3)c2)C1(C)C,20,inactive,inactive,inactive,inactive,inactive,inactive,,,,
C[C@]12CC[C@H](O)CC1=CC[C@@H]1[C@@H]2CC[C@]2(C)C(=O)CC[C@@H]12,42.1,inactive,inactive,inactive,inactive,inactive,inactive,,,,
CNC(=O)Oc1cccc2ccccc12,18.8,inactive,inactive,inactive,inactive,inactive,inactive,,-4.95% and -11.8%,inactive,
OC(O)C(Cl)(Cl)Cl,18.1,inactive,inactive,inactive,inactive,inactive,inactive,,,,
C1CN2CCC1CC2,-16,inactive,inactive,inactive,inactive,inactive,inactive,,,,
CN(C)CCc1c[nH]c2ccc(O)cc12,-13.8,inactive,inactive,inactive,inactive,inactive,inactive,,,,
COP(=O)(OC)OC=C(Cl)Cl,29.4,inactive,inactive,inactive,inactive,inactive,inactive,,-9.07% [middle of 4 runs],inactive,
Cc1cccc(Cc2cnc[nH]2)c1C,-25,inactive,inactive,inactive,inactive,inactive,inactive,,,,
CN(C)C(=O)Oc1cc(OC(=O)N(C)C)cc(C(O)CNC(C)(C)C)c1 (stereo not given),18.9,inactive,inactive,inactive,inactive,inactive,inactive,,,,
CCO[C@H]1O[C@@H]2OC3(C)CC[C@H]4[C@H](C)CC[C@@H]([C@H]1C)[C@@]24OO3,19.2,inactive,inactive,inactive,inactive,inactive,inactive,,,,
COc1ccc2c(C(=O)c3ccc(Cl)cc3)c(C)n(CC(=O)O)c2c1,38,inactive,inactive,inactive,inactive,inactive,inactive,,,,
ClCCCN1CCN(c2cccc(Cl)c2)CC1,26.2,inactive,inactive,inactive,inactive,inactive,inactive,,,,
COc1cc(N)c(Cl)cc1C(=O)NC1CN2CCC1CC2 (stereo not given),-20.5,inactive,inactive,inactive,inactive,inactive,inactive,,,,
N#Cc1nn(-c2c(Cl)cc(C(F)(F)F)cc2Cl)c(N)c1S(=O)C(F)(F)F (stereo not given),9.5,inactive,inactive,inactive,inactive,inactive,inactive,,-24.4%,inactive,
CC(Cc1ccc2c(c1)OCO2)NO (stereo not given),-23.6,inactive,inactive,inactive,inactive,inactive,inactive,,,,
O=C(CCCCl)c1ccc(F)cc1,36.2,inactive,inactive,inactive,inactive,inactive,inactive,,,,
CC(C)[N+](C)(CCC(C(N)=O)(c1ccccc1)c1ccccc1)C(C)C,13.5,inactive,inactive,inactive,inactive,inactive,31.6 µM (active),,,,
CCOC(=O)C(c1c(O)c2ccccc2oc1=O)c1c(O)c2ccccc2oc1=O,18.5,inactive,inactive,inactive,inactive,inactive,inactive,,,,
CCOC(=O)c1ncn2c1CN(C)C(=O)c1c(I)cccc1-2,19.2,inactive,inactive,inactive,inactive,inactive,inactive,,,,
CNC(C)Cc1ccc2c(c1)OCO2 (stereo not given),-15.1,inactive,inactive,inactive,inactive,inactive,inactive,,,,
